A selection: hits, their analogues and other compounds. The true share with any hit is near 19%.
TDP1 cell noCPT – qHTS for Inhibitors of human tyrosyl-DNA phosphodiesterase 1 (TDP1): qHTS in cells in absence of CPT. DT40 Tdp1-/- hTDP1 cells, no CPT, ATP luminescence, 48 h. Potency, µM (doses to about 46.2 µM), without a hit: at the top dose activity change, negative = growth inhibition, most hits filed as inhibitors. 420,000 compounds, 15% hits; further: potency means the concentration at half of the fitted maximal effect; nearly all actives have a fitted effect of over 55% in size
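Readout: luminescence from CellTiter-Glo after 30 min in the dark at RT. Cells: DT40 Tdp1-/- with stable hTDP1, 400/well. Exposure: compounds alone, ≥48 hr, 37 °C.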
HT1080-NT tox – qHTS for induction of synthetic lethality in tumor cells producing 2HG: qHTS for the HT-1080-NT fibrosarcoma cell line. HT-1080-NT fibrosarcoma viability, CellTiter-Glo ATP luminescence, 48 h. Potency, µM (series often up to 46.1 µM), inactives show at the top dose activity, negative = less viability, actives largely listed as cytotoxic. 360,000 compounds, 1.6% hits;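 further: NT is the 2HG producing partner of a matched IDH1 knockdown line; potency means the concentration at half of the fitted maximal effect; 0% = DMSO-treated cells and -100% = media-only wells without cells; nearly all actives have a fitted effect of over 55% in size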
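Toxicity toward the 2HG-producing NT line was scored as %Activity, normalised to DMSO and no-cell wells, from CellTiter-Glo luminescence after 48 hours' treatment.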
ELG1 DNA repair – qHTS screen for small molecules that inhibit ELG1-dependent DNA repair in human embryonic kidney (HEK293T) cells expressing luciferase-tagged ELG1. HEK293T ELG1-luciferase reporter, luminescence, 16 h; DNA damage induced by 5-fluorouridine. Potency, µM (doses to about 46.1 µM), inactives show top-dose activity change, negative = inhibition, most hits filed as inhibitors. 330,000 compounds, 2.3% hits. AID 504467, 2011; further: potency means the concentration at half of the fitted maximal effect; nearly all actives have a fitted effect of over 55% in size
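5-Fluorouridine DNA damage + compound/DMSO, 2,000 cells/well, 16 h, 37 °C/5% CO2. ONE-Glo, 30 min RT, luminescence. Readout = decrease in reporter signal.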
HT1080 IDH1KD tx – qHTS for induction of synthetic lethality in tumor cells producing 2HG: qHTS for the HT-1080-IDH1KD cell line; 360,000 compounds, 2% hits; AID 686971, 2013; HT-1080 IDH1 knockdown viability, ATP luminescence, 48 h; Potency, µM (doses to about 46.1 µM), for inactives: at the highest dose activity, negative = toxicity, actives largely listed as cytotoxic;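 further: potency means the concentration at half of the fitted maximal effect; 0% = DMSO wells and -100% = cell-free medium wells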
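Cytotoxicity counter-line: IDH1KD HT-1080, 48 h, CellTiter-Glo. Curves classed by r2, magnitude and activity.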
DT40 TDP1 CPT – qHTS for Inhibitors of human tyrosyl-DNA phosphodiesterase 1 (TDP1): qHTS in cells in presence of CPT; chicken DT40 Tdp1-/-;hTDP1 cells + 20 nM CPT, ATP luminescence, 48 h; Potency, µM (doses to about 46.2 µM), for inactives: at the highest dose activity change, negative = growth inhibition, usual class: inhibitors; 420,000 compounds, 12% hits; further: potency means the concentration at half of the fitted maximal effect; nearly all actives have a fitted effect of over 55% in size
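Chicken DT40 Tdp1-/- cells complemented with human TDP1, 400 cells/well, exposed to compounds plus 20 nM camptothecin for at least 48 h at 37 C; viability read as ATP content by CellTiter-Glo luminescence.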
IL1B secr inh – qHTS for Inhibitors of Inflammasome Signaling: IL-1-beta AlphaLISA Primary Screen; activity change, % at 57.5 µM; 360,000 compounds, 4.7% hits; THP-1 LPS/ATP IL-1B secretion, AlphaLISA, 16 h; active compounds read low; in the data active means activity change below about -50%; inconclusive means mostly about -30% to -49%
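THP-1 cells pretreated 1 hr with compounds (up to 57.5 uM final), then stimulated with LPS (250 ng/mL final) plus ATP (1.25 mM final); secreted IL-1B measured by AlphaLISA after 16 hr, decreased signal indicating inhibition.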
* marks the source's active call; other numbers are inactive results; ? = inconclusive; / = not tested or not shown. Unless noted, the call rests on the fitted dose curve; in most records, active means well fitted curve in the direction sought with a large enough effect; inconclusive means small, poorly fitted or top-dose-only effect, or another doubt; inactive means no such curve, though single readings can be large; an effect the other way counts as inactive or inconclusive. Unless noted, on the % scale 0 is the no-effect control and ±100 the full control effect.

SMILES	TDP1 cell noCPT	HT1080-NT tox	ELG1 DNA repair	HT1080 IDH1KD tx	DT40 TDP1 CPT	IL1B secr inh
Cc1ccccc1-c1cc2nc(Nc3ccc(F)cc3)n(C)c(=O)c2s1	23µM*	?	/	?	?	-15
COc1ccc2c(c1)-c1c(ssc1=S)C(C)(C)N2S(=O)(=O)c1ccc(C)cc1	5.2µM*	?	11%	6.5µM*	15µM*	10
CCOC(=O)c1c(C)[nH]c(C)c1S(=O)(=O)N1CCC(C(=O)NCc2ccccc2)CC1	4%	/	/	/	0%	/
O=c1[nH]cnc2c1ncn2-c1ccc(Cl)cc1	25%	0%	/	-1%	5%	10
CC1CCCC(C)N1C(=O)c1cc(-c2ccc(Cl)c(Cl)c2)on1 (stereo not given)	?	-20%	?	?	18µM*	-5
Nc1nc(N2CCN(C/C=C/c3ccccc3)CC2)nc2ccccc12	?	?	-14%	?	21µM*	-4
Cn1c(N)c(Sc2ccc([N+](=O)[O-])cc2)c(=O)n(C)c1=O	-2%	17%	6%	20%	-4%	14
COc1ccc(C(=O)NC2CCN(C(=O)Nc3ccccc3Cl)CC2)cc1	-23%	1%	-15%	-3%	1%	0
COc1ccc(S(=O)(=O)c2cn(Cc3ccccc3)c3ccc(OC)cc3c2=O)cc1	26µM*	/	/	/	12µM*	/
O=C(O)C/C=C(/NC(=O)OCc1ccccc1)C(=O)OCc1ccccc1	0%	-1%	1%	-4%	8%	-4
COc1cccc(C(CNC(=O)c2ccc(Cl)c(S(=O)(=O)N3CCCC3)c2)N(C)C)c1 (stereo not given)	21µM*	0%	?	9%	?	-14
O=C(Cn1cc[n+](Cc2ccccc2)c1)c1ccc([N+](=O)[O-])cc1	2.6µM*	?	15µM*	-2%	3.7µM*	-72*
CCc1ccc(-c2cc3c(=O)n(CC(=O)N4CCCC4)nc(C)n3n2)cc1	19%	4%	-2%	0%	-11%	54
CCN(C(=O)c1cc2c(=O)[nH]c3ccc(C)cc3c2s1)c1ccc(OC)cc1	9.2µM*	-3%	?	-1%	29µM*	-10
COc1ccc(C(C(=O)NC(C)(C)C)n2c(COc3ccc(C)cc3)nc3ccccc32)cc1 (stereo not given)	?	?	/	?	18µM*	-26
Cc1cc(/C=N\NC(=O)COc2cccc3cccnc23)c(C)n1-c1ccc(Br)cc1	-20%	2%	-15%	-2%	?	-7
COc1cccc(NC(=O)CN(C)C(=O)c2ccc(-c3cccc(C(F)(F)F)c3)o2)c1	?	-3%	-3%	2%	?	-7
CC(C#N)(NC(=O)CN1CCN(S(=O)(=O)c2ccc(Br)cc2Cl)CC1)C1CC1 (stereo not given)	?	-14%	-1%	-9%	?	-16
COc1cccc(-c2nc(NC3CC3)c3ccccc3n2)c1	21µM*	/	/	/	16µM*	/
CC(C)(C)CN1CCN(CC#Cc2ccccc2)CC1CCO (stereo not given)	10µM*	-2%	-7%	-3%	?	13
Cc1ccc(CN(Cc2ccco2)C(=O)c2ccc(Cl)cc2)o1	?	/	/	/	-27%	/
N#CC(C(=O)NCc1ccco1)c1nc2ccccc2nc1N1CCOCC1 (stereo not given)	?	-20%	?	-8%	?	-14
O=C(c1ccc(F)cc1)C1CCN(C(=O)Nc2ccc(F)cc2)CC1	?	-2%	?	-10%	?	-19
Cc1ccc(OCc2nnc(-c3ccccc3)o2)cc1	-13%	/	/	/	-3%	/
CCCCC(O)(CCCC)C(=O)NN(C(=O)OC)c1ccc(C)cc1	-29%	0%	?	-4%	-2%	-1
SMILES	TDP1 cell noCPT	HT1080-NT tox	ELG1 DNA repair	HT1080 IDH1KD tx	DT40 TDP1 CPT	IL1B secr inh
CC1=C(C(=O)Nc2cccnc2)C(c2ccccc2)n2nc(-c3ccc(O)cc3)nc2N1 (stereo not given)	-12%	/	/	/	-15%	/
CC(C)Oc1cccc(C2NC(=O)c3ccccc3O2)c1 (stereo not given)	-14%	-3%	5%	2%	-6%	-5
O=C(N/N=C/c1ccsc1)c1ccc2ccccc2n1	1%	18%	?	18%	22%	41
COc1ccc(CC(=O)NCc2nc3cccnc3n2Cc2ccccc2)cc1	?	/	/	/	1%	/
COCCNC(=O)/C(C#N)=C/C(C)=C/c1ccccc1	-21%	?	?	-11%	-22%	-83*
O=C(Nc1cccnc1)c1ccc(S(=O)(=O)c2ccc(Cl)cc2)cc1	23µM*	-24%	?	-8%	?	-66*
CCOC(=O)c1[nH]c2ccc(OC)cc2c1NC(C)=O	-12%	-1%	-4%	-3%	3%	-5
CC(=O)NCCC(Cc1ccccc1)c1ccco1 (stereo not given)	-6%	15%	?	7%	-9%	-1
CN(C)Cc1ccccc1-c1nc(NCc2cccs2)c2ccccc2n1	21µM*	/	/	/	21µM*	/
C[C@@H]1COc2cccc(N3CCC[C@@H]3CO)c2S(=O)(=O)N1	-3%	21%	/	2%	-11%	20
COc1ccc2c(c1)c(C(=O)CN(C)C)c(C)n2C	-18%	/	/	/	0%	/
O=C(NCc1ccco1)c1ccc(Cn2c(SCc3ccccc3)nc3cccnc32)cc1	26µM*	/	/	/	4.1µM*	/
COc1ccc(C)cc1NC(=O)CN1CCN(S(=O)(=O)c2ccc3ccccc3c2)CC1	16µM*	7%	-9%	-1%	16µM*	0
CCN1CCN(C(=O)CN2C(=O)COc3ccc(S(=O)(=O)N4CCOCC4)cc32)CC1	35%	-3%	16%	-1%	-8%	-12
O=C(CCl)c1ccc2[nH]c(=O)oc2c1	3.3µM*	1%	6%	-2%	2.6µM*	?

From PubChem BioAssay
